These results are taken from PubChem BioAssay AID1259318 (Sanford-Burnham Center for Chemical Genomics, 2017).

Among all 370,000 compounds or so, about 3,000 (0.81%) were called active.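 The calls were made as follows: active = activity above about 14% (limit read from the data; passing the limit was not always enough); inactive = the rest.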 The entries come from a sample that favours actives as a whole.

The target of this test is Nuclear receptor subfamily 1 group D member 1 (Homo sapiens) (UniProt P20393). Nature of the test: Rev-erbα–DNA interaction modulation – biochemical, FITC-DNA, fluorescence polarization, uHTS, primary screen (AID 1259318).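 Also: 0% = DMSO wells with 35 nM protein and 100% = DMSO wells with 750 nM protein.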 The settings on record: Rev-erbα–FITC-DNA binding, 90 min, at 10 µM, hits give high values.
Nuclear receptor subfamily 1 group D member 1 (Homo sapiens), sequence (P20393 whole entry, looked up): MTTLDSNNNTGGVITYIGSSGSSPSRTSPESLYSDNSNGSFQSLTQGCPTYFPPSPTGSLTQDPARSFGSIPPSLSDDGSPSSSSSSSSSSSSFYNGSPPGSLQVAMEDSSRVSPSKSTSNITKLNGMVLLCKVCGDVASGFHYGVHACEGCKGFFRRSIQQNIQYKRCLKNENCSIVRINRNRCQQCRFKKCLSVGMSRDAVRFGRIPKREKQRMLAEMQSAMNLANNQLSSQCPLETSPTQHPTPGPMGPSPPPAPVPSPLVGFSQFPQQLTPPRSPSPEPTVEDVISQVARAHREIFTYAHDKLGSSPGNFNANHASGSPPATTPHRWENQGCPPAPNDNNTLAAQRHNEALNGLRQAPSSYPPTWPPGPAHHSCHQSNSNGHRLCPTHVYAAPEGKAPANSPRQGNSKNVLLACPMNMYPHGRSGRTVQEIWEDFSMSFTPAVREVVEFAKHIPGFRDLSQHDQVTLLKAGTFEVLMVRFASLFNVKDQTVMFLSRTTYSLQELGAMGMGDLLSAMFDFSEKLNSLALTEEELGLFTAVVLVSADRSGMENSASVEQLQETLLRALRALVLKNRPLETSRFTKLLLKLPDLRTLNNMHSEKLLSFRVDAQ
`Cc1cc(NC(=O)CSc2nc(C(C)C)nc3sc4c(c23)CCC(C)C4)no1` (stereo unspecified): the activity is 58.2% (active).
Then `Cc1ccc(CC(=O)Nc2cccc(C#N)c2)cc1`, with 0.97% (inactive).
For `NC(N)=Nc1nc2ccc(Br)cc2c(=O)[nH]1`, the activity was 20.6% (active).
On to `CCCNC(=S)NC1CC2CCCC(C1)N2CC(C)C` (stereo unspecified), for which the activity is 1.93% (inactive).
The value for `O=C(O)CCC(=O)O` was -4.29% (inactive); that for `CSc1ccccc1C(=O)OCC(=O)N1CCN(C(C)=O)CC1` was -6.48% (inactive).
Then `O=C(CSc1nc2[nH]c(=O)[nH]c(=O)c2s1)Nc1cccc(F)c1`, with -1.8% (inactive); and `CCCCCCCCCCCCCCCC(=O)O[C@@H]1[C@@H](O)[C@@H](O)C([C@H](NC(=O)[C@@H]2C[C@@H](CCC)CN2C)[C@H](C)Cl)O[C@@H]1SC` (stereo partly specified), with -0.49% (inactive); and `C=C(C)C1CC=C(C)/C(=N\NC(=O)CNc2ccccc2OC)C1` (stereo unspecified), with 28.5% (active).
Then `CSc1ccc(Cl)c(C(=O)OCC(=O)N2CC(C)OC(C)C2)c1` (stereo unspecified), with -1.82% (inactive).
Regarding `COc1ccccc1NC(=O)COC(=O)CNC(=O)C1CCCCC1`, the activity was -2.69% (inactive).
Turning to `COc1ccc(S(=O)(=O)N2CCCCC2)cc1NC(=O)COc1ccccc1`, the activity was 1.75% (inactive).
Then `COC(=O)c1c(NC(C)=O)sc(C(=O)Nc2ccccc2OC)c1C`, with 32.9% (active).
The value for `COc1ccc(C(=O)OCCN(C)C2CN(Cc3cn(Cc4cccc(C)c4)nn3)S(=O)(=O)C2)cc1OC` (stereo unspecified) was -5.04% (inactive).
The value for `COC(=O)/C(=C1\Oc2ccc(C(C)(C)C)cc2S1)C(F)(F)F` was 2.88% (inactive); that for `COc1ccc(-c2csc3ncnc(N4CCN(S(=O)(=O)c5ccccc5C#N)CC4)c23)cc1` was 28.3% (active).
With `Cc1ccc(-n2c(COc3ccccc3)nnc2SCC(=O)Nc2ccc3c(c2)OCCO3)cc1`, the activity is 1.23% (inactive).
The value for `Cc1ccc(C(=O)Oc2coc(CSc3nnc(NC(=O)c4cccs4)s3)cc2=O)cc1C` was 12.7% (inactive); that for `O=C(CSc1ccc2nnc(-c3ccccc3)n2n1)N1CCCc2ccccc21` was -1.89% (inactive); that for `CCOC(=O)c1nnn2c1nc(N1CCN(c3ccccc3)CC1)c1ccccc12` was -1.6% (inactive).
The value for `CCC(C)[C@H]1COCCS(=O)(=O)N1Cc1ccc(C)cc1` (stereo partly specified) was -5% (inactive).
On to `COc1cc(C(=O)N2CCOCC2)cc(OC)c1OC`, for which the activity is -1.7% (inactive).
Then `CCN(CC)CCCNC(=O)c1ccc2c(=O)n(Cc3ccc4c(c3)OCO4)c(=S)[nH]c2c1`, with -2.35% (inactive); and `CC(Sc1nnnn1C)C(=O)NC(=O)NC1CCCCC1` (stereo unspecified), with 6.95% (inactive).
Then `COc1ccc(CN2C(=O)C(CC(=O)NCCCCc3ccccc3)CC(C(=O)N3CCOCC3)=C2C)cc1` (stereo unspecified), with 0.56% (inactive); and `O=C(COC(=O)c1ccccc1SCC(=O)NC1CCCCC1)NC1CCCCC1`, with 70.3% (active).
